# In PubChem BioAssay (Tox21):
# Inconclusive results are not listed. A call without a number means that no potency is given here. A number with no mark means an inactive call. Calls of active or inactive are those of the source. Calls come from the whole dose curve; as a rule, active = well fitted curve in the direction sought with a large enough effect in the repeat runs; inconclusive = weak or mixed curves; inactive = no such curve, though single readings can be large; an effect the other way counts as inactive or inconclusive.
# What was measured:
# [1] = biological target: Cytochrome P450 1A2 (Homo sapiens) (UniProt P05177); test: Cytochrome P450 Family 1 Subfamily A Member 2 (CYP1A2) small molecule antagonists: luciferase reporter qHTS assay (AID 1671199); note: potency is the fitted concentration of half-maximal effect; for activity change, negative = inhibition: series mostly up to about 120 µM
# How it was run: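 Quantitative high-throughput format using the P450-Glo CYP1A2 system. Reaction initiated by NADPH regeneration solution, 1 h at room temperature, then stopped with detection reagent; luminescence measured 20 min later.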
# [2] = biological target: Voltage-gated inwardly rectifying potassium channel KCNH2 (Homo sapiens) (UniProt Q12809); test: Human Ether-a-go-go-Related Gene (hERG) channel small molecule antagonists: fluorescence cell-based qHTS assay (AID 1671200);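 note: hERG-expressing U2OS cells given a thallium stimulus after FluxOR II dye loading; series mostly up to about 77 µM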
# How it was run: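 Read-out: thallium influx as a surrogate for potassium, tracked as fluorescence (480 nm ex/540 nm em) every second for 2 min after Stimulus Buffer addition in dye-loaded hERG-U2OS cells.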
# [3] = biological target: Cytochrome P450 3A4 (Homo sapiens) (UniProt P08684); test: Cytochrome P450 Family 3 Subfamily A Member 4 (CYP3A4) small molecule antagonists: luciferase reporter qHTS assay (AID 1671201); note: series mostly up to about 120 µM
# How it was run: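 Luminescent readout (RLU) proportional to CYP3A4 activity, from luciferin generated off a proluciferin substrate. Enzyme–substrate mix plus compound 10 min at room temp, NADPH regeneration 1 h, detection reagent 20 min.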
# Note: nearly all actives have a fitted effect of over 50% in size.
# Chain of Cytochrome P450 3A4 (Homo sapiens) (P08684 whole entry, looked up): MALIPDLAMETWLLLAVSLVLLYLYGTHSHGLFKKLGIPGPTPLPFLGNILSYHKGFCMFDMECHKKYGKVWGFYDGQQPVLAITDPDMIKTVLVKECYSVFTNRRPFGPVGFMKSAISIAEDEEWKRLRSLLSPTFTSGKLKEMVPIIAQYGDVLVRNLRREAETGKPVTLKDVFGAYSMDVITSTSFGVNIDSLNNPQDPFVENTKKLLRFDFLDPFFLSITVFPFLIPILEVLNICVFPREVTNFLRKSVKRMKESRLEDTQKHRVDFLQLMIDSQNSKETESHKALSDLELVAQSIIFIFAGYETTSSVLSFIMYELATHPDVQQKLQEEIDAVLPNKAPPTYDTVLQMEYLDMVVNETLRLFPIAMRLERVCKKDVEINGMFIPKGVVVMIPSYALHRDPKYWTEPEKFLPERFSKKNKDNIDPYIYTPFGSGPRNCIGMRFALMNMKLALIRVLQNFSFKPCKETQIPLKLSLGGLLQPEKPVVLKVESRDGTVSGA
# Chain of Voltage-gated inwardly rectifying potassium channel KCNH2 (Homo sapiens) (Q12809 whole entry, looked up): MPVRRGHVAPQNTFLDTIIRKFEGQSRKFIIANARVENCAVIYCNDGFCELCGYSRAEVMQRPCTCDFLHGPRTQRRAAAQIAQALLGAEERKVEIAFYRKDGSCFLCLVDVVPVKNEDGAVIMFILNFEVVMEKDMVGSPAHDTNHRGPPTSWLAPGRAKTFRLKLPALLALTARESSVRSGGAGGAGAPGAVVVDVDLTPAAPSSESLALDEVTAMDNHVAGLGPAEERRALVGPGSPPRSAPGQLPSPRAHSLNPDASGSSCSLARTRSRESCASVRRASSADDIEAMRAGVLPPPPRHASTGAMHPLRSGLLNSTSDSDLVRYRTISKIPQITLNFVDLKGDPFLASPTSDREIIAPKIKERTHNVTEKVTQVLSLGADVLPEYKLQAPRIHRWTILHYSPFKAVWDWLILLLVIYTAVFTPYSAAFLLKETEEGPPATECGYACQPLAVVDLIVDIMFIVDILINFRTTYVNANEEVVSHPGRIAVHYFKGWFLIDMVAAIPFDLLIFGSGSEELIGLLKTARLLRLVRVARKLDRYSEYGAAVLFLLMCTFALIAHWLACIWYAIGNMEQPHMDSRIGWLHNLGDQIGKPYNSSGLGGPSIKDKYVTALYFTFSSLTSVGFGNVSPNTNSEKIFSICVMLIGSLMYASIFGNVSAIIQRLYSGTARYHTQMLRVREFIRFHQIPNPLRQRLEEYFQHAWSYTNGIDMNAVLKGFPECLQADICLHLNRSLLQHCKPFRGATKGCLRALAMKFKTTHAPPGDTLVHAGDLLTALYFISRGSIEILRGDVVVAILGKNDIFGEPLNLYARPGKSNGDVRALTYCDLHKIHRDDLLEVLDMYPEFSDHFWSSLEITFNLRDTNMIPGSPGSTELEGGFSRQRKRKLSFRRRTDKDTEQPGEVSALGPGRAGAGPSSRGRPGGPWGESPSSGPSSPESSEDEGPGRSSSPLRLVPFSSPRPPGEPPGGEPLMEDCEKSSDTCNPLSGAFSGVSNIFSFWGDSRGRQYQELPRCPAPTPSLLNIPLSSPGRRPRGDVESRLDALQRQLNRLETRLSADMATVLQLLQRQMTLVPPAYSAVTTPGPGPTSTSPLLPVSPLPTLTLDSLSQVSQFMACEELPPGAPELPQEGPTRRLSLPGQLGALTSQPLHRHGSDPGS
# Chain of Cytochrome P450 1A2 (Homo sapiens) (P05177 whole entry, looked up): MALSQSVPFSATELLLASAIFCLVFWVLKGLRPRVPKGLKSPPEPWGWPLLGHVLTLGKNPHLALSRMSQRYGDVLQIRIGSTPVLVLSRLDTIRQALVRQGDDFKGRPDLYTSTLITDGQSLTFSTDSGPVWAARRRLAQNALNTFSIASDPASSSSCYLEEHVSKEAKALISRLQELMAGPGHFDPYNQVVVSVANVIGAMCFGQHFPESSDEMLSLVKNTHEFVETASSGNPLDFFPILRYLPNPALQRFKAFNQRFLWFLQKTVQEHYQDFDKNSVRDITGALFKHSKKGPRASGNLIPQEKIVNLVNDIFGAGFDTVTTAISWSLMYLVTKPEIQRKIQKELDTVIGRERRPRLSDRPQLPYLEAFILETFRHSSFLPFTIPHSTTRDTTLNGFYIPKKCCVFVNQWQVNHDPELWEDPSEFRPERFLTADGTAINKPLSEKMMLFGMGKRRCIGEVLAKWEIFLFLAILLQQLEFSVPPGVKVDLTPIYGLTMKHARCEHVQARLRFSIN
SMILES,Potency [1],Potency [2],Potency [3],"activity change, negative = inhibition [2]"
C=CC(=O)OCCCl,40.8 µM (active),inactive,inactive,
CC1=CC(=O)[C@H]2C[C@@H]1C2(C)C,inactive,inactive,inactive,
O=[N+]([O-])c1ccc(/C=N\O)o1,27.5 µM (active),inactive,inactive,
O=C(O)CCCC[P+](c1ccccc1)(c1ccccc1)c1ccccc1,inactive,inactive,inactive,
CCN[C@H]1C[C@H](C)S(=O)(=O)c2sc(S(N)(=O)=O)cc21,inactive,inactive,inactive,
NC(=O)N[C@@H](CCC(=O)O)C(=O)O,inactive,inactive,inactive,
CC1(C)[C@@H]2CC[C@@]1(C)[C@H](O)C2,inactive,inactive,inactive,
C=C(C)C(=O)OCC(O)CO (stereo not drawn),inactive,inactive,inactive,
CC(C(=O)O)c1cccc(Oc2ccccc2)c1 (stereo not drawn),inactive,inactive,inactive,
C[N+]1(C)[C@@H]2CC(OC(=O)[C@H](CO)c3ccccc3)C[C@H]1[C@@H]1O[C@@H]12 (stereo partly drawn),inactive,inactive,inactive,
c1ccc(Cc2ccccc2)cc1,35.6 µM (active),inactive,inactive,
CC(C)NNC(=O)c1ccncc1,inactive,inactive,inactive,
O=C(O)c1cc(C(=O)O)cc(C(=O)O)c1,inactive,inactive,inactive,
O=C(O)CNC(=O)c1ccc(CO)o1,inactive,inactive,inactive,
CC(C)CCCO,inactive,inactive,inactive,
CCCCCCCCN1CCCC1=O,39.9 µM (active),inactive,inactive,
CCCCCCCCCCCCCCCCCCO,inactive,inactive,inactive,
CC(=O)Oc1cccc(C)c1,inactive,inactive,inactive,
[K+],inactive,inactive,inactive,
Cc1ccnc(NS(=O)(=O)c2ccc(N)cc2)n1,inactive,inactive,inactive,
C[C@@H]1CCC[C@H](C)N1,inactive,inactive,inactive,
CC1(C)OC[C@@H](COC(=O)CCc2ccc(OC[C@@H](O)CNCCNC(=O)N3CCOCC3)cc2)O1,inactive,inactive,inactive,
CC(C)CC(C)(N)C#N (stereo not drawn),inactive,inactive,inactive,

SMILES,Potency [1],Potency [2],Potency [3],"activity change, negative = inhibition [2]"
CCN(Cc1ccccc1)c1ccccc1,35.1 µM (active),inactive,inactive,
COc1c(N2CCNC(C)C2)c(F)cc2c(=O)c(C(=O)O)cn(C3CC3)c12 (stereo not drawn),inactive,inactive,inactive,
O=C(CO)[C@@H](O)[C@H](O)[C@@H](O)CO,inactive,inactive,inactive,
O=S(=O)(O)c1cc(O)c(O)c(S(=O)(=O)O)c1,inactive,inactive,inactive,
CC(C)C(=O)OC(=O)C(C)C,inactive,inactive,inactive,
CCOC(=O)CCC(=O)OCC,inactive,inactive,inactive,
CC(C)[C@H]1CC[C@@H](C)CC1=O,inactive,inactive,inactive,
CN1CCC(=C2c3ccccc3CCc3cccnc32)CC1,,inactive,,
Nc1ccn([C@@H]2O[C@H](CO)[C@@H](O)[C@@H]2O)c(=O)n1,inactive,inactive,inactive,
C1CCC2=NCCCN2CC1,,inactive,,
CC(=O)c1cnccn1,inactive,inactive,inactive,
C[N+](C)(CCOc1ccccc1)Cc1cccs1,inactive,,inactive,
NC(=O)NC1N=C([O][Al])NC1=O (stereo not drawn),,inactive,,
O=C(O)CCSCCC(=O)O,inactive,inactive,inactive,
CCOc1ccccc1OCC,,inactive,,
CC1=CCC(O)(C(C)C)CC1 (stereo not drawn),inactive,inactive,inactive,
Nc1ccccn1,,inactive,,
CCCCN1C=CN(C)C1,,,,-0.505% [at 15.8 µM]
c1coc(CNc2ncnc3nc[nH]c23)c1,,inactive,,
N[C@@H](CCC(=O)O)C(=O)O,39.9 µM (active),inactive,inactive,
COC(=O)C1=C(C)NC(C)=C(C(=O)OC(C)C)C1c1cccc2nonc12 (stereo not drawn),,inactive,,
Clc1cc(Cl)cc(Cl)c1,inactive,inactive,inactive,
